Screening data: PubChem, National Center for Advancing Translational Sciences (NCATS)
This is a sample that favours compounds with a hit; in the whole collection about 2.4% have one here.
D2_PAM-1: positive allosteric modulators of human D2 dopamine receptor. potentiation, % at 10 µM. HEK293 T-REx D2, calcium flux, EC20 dopamine potentiation. 340,000 tested, 0.34% active;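 active = potentiation over 3 SD above the plate norm, cut at about 30% in these data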; also: 0% is about no effect
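Tetracycline-induced Hek293 Trex D2 cells, force-coupled to calcium, loaded with no-wash calcium dye. Compound added with 180 s kinetic read for agonism, then EC20 dopamine and a further 180 s read for potentiation.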
D2_antagonist: D2 dopamine receptor (human) antagonism; HEK293 TREx D2 cells, calcium flux, dopamine EC80; AID 485344; 340,000 tested, 2% active; inhibition, % at 10 µM; P14416; in the data active = inhibition above about 30%; inactive = below that, where a call was filed; also: 0% is about no effect
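Calcium flux kinetic readout in an inducible HEK293 TREx D2 line plated overnight at 30 C. After 180 s compound exposure, an EC80 dopamine challenge follows with another 180 s kinetic read to detect antagonism.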
D2_ag-1: activates the human D2 dopamine receptor | P14416 | HEK293 T-REx D2 cells, calcium flux agonist mode | activation, % at 2 µM | 340,000 tested, 0.53% active | AID 485358;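 active = activation over 3 SD above normal in the single-dose calcium agonist read, cut at about 30% in these data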; also: 0% is about no effect
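Tetracycline-induced HEK293 Trex cells with D2 receptor force-coupled to calcium signaling, plated overnight at 30 C and loaded with no-wash calcium dye. Calcium flux read kinetically for 180 s after compound addition; responses flag agonists.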
D2_PAM-2: human D2 receptor positive allosteric modulation. DiscoveRx D2 beta-arrestin cells, luminescence, 90 min; 100% = 57 uM dopamine signal. potentiation, % (concentration not given with the values). 360,000 tested, 0.23% active. AID 624464; in the data active = potentiation above about 50%; inconclusive = mostly about 30% to 49%
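D2 cells co-treated with compound plus 50 nM dopamine (EC20) for 90 min at 37 deg C to detect potentiation. Beta-arrestin recruitment was read as enzyme-fragment luminescence after 1 h at ambient temperature. Full response was set by 57 uM dopamine.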
D2_ag-2: activates the human D2 dopamine receptor; DiscoveRx PathHunter D2 beta-arrestin, luminescence, 90 min; 100% = 57 uM dopamine signal; P14416; activation, % (test concentration not listed); 360,000 tested, 0.084% active; in the data active = activation above about 40%; inconclusive = between about 15% and that limit
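DiscoveRx PathHunter D2 beta-arrestin cells (2,100/well) attached overnight, then compound-stimulated 90 min at 37 C in HBSS/10 mM HEPES/0.1% Tween-20 buffer; beta-galactosidase complementation read by luminescence after 1 h at ambient temperature. Dopamine 57 uM final (EC100) as control.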
D3_arrestin_ag: confirmation of human D3 dopamine receptor agonists, beta-arrestin | AID 720506 | DiscoveRx D3 beta-arrestin cells, luminescence, 90 min | 2,300 tested, 4% active | Potency, µM (doses to about 76.9 µM), without a hit: at the top dose activation, usual class: activators | shares compounds with D2_ag-1;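 also: potency is read from the fitted curve at half-maximal effect; 100% = dopamine control response; nearly all actives have a fitted effect of over 70% in size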
Target sequence (P35462 whole entry, looked up): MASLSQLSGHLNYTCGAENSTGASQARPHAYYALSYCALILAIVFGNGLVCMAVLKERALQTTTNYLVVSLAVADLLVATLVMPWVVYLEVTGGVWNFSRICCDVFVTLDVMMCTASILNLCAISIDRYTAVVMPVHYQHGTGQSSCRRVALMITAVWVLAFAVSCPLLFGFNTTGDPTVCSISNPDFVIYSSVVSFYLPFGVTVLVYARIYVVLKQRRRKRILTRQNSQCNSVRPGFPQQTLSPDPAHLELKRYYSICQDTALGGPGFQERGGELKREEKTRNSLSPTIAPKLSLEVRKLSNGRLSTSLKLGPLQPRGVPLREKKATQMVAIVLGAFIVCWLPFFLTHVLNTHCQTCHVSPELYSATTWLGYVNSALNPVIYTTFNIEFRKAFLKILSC
D2_ag-3: activates human D2 dopamine receptor in D3 counterscreen | shares compounds with D2_ag-1 | Potency, µM (highest dose often 76.9 µM), inactives show at the top dose activation, most hits filed as activators | 2,300 tested, 5.9% active | DiscoveRx PathHunter D2 beta-arrestin, luminescence, 90 min; response scale: percent relative to full dopamine signal; also: potency is read from the fitted curve at half-maximal effect; % of control where 0% means no effect; nearly all actives have a fitted effect of over 70% in size
* = called active by the depositor; ? = inconclusive; · = not tested or not shown. Unless noted, calls follow the shape of the dose curve; as a rule, active = well fitted activation curve with a large enough effect; inconclusive = small, poorly fitted or top-dose-only effect; inactive = flat fitted curve, though single readings scatter.

SMILES D2_PAM-1 D2_antagonist D2_ag-1 D2_PAM-2 D2_ag-2 D3_arrestin_ag D2_ag-3
Cc1ccc(S(=O)(=O)N2CCOCC2)cc1C(=O)N1CCN(c2ncccn2)CC1 -15.7 -26.5 35.7* 25.2 5.6 -8.2% -1.2%
O=C(Nc1ccc(F)c(F)c1)c1ccc(-n2cncn2)c([N+](=O)[O-])c1 -6.9 -26.8 0.4 2.5 13.6 · ·
COc1cc(C(=O)Nc2cccc(OCc3cc(=O)n4c(C)csc4n3)c2)cc(OC)c1OC · · -0.3 · · · ·
COC(=O)c1c(C(=O)OC)c2ccccn2c1C(=O)c1ccc([N+](=O)[O-])cc1 · · · 21.0 3.0 · ·
Cc1c(-c2csc(N)n2)cnn1C 2.2 25.6 10.0 12.4 ? 11.2µM* 22.1%
CC(=O)c1sc2c(c1C)c(=O)n(-c1ccc(Cl)cc1)c(=O)n2Cc1ccc(Cl)cc1 2.8 · 1.2 · · · ·
